Bioassay records as filed in PubChem BioAssay.
MazEF act: activators of E. coli MazEF toxin-antitoxin RNase. 350,000 tested, 0.32% active. AID 504720. activation, % at 20 µM. FAM/BHQ RNA-DNA oligo cleavage fluorescence, 5 h. P0AE70; in the data active = activation above about 50%
Target sequence (P0AE70 whole entry, looked up): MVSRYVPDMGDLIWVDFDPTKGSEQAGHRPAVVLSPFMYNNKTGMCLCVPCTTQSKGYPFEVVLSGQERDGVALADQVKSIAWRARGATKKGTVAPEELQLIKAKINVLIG
DUSP3 inh: DUSP3 (human) phosphatase inhibition; 290,000 tested, 0.52% active; recombinant VHR phosphatase, pNPP absorbance; inhibition, % at 13.3 µM; AID 1654; P51452; in the data active = inhibition above about 50%
Target sequence (P51452 whole entry, looked up): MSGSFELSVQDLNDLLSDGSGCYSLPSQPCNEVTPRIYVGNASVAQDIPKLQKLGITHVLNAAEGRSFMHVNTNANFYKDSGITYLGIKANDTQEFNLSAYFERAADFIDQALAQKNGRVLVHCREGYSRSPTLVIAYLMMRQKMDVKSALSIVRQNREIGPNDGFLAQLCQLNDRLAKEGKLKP
BJeLR viability: kills HRASV12-expressing BJeLR cells. BJeLR (HRASV12) viability, CellTiter-Glo ATP luminescence, 48 h. inhibition, % (concentration not given with the values). 300,000 tested, 0.17% active; in the data active = inhibition above about 50%
CCHF vOTU inh-1: CCHFV vOTU protease inhibition | Pep-AMC fluorescence | inhibition, % at 11.5 µM | 370,000 tested, 0.55% active | AID 651958; note: 0% = vehicle wells with enzyme and 100% = no enzyme wells
SARS 3CLpro inh: SARS-CoV 3CLpro protease inhibition; 290,000 tested, 0.14% active; inhibition, % at 6 µM; recombinant SARS-CoV 3CLpro, quenched FRET peptide cleavage; P0C6X7; AID 1706; in the data active = inhibition above about 12%
CCHF vOTU inh-2: CCHFV vOTU protease inhibition, confirmation; shares compounds with CCHF vOTU inh-1; Recombinant CCHFV vOTU, Pep-AMC fluorescence; inhibition, % at 11.5 µM; 1,900 tested, 17% active
Numbers without * were called inactive; / = not tested or not shown. Rows were chosen to be rich in hits. Some 1.4% of all compounds tested hit in one or more screens of this group. Cut-off read from the data, not from the text of the source, unless noted: active = inhibition above about 30%; inactive = the rest.

SMILES	MazEF act	DUSP3 inh	BJeLR viability	CCHF vOTU inh-1	SARS 3CLpro inh	CCHF vOTU inh-2
COC(=O)[C@]1(C#N)CC(=O)N(c2ccccc2)[C@@H]1c1ccccc1	/	/	/	-3.9	/	/
CC1=C(SCc2ccccc2)C(=O)c2ccccc2C1=O	-0.6	/	/	103.6*	/	86.6*
CCOc1ccc(CCNC(=O)c2ccc(Cl)c(S(=O)(=O)N3CCOCC3)c2)cc1OCC	5.1	/	-10.4	41.7*	/	1.1
O=C(Nc1nccs1)C(F)(F)C(F)(F)C(F)(F)C(=O)Nc1nccs1	2.2	3.7	10.4	112.8*	1.0	-0.4
COc1cc(C=c2c3ccccc3n3c2cc(-c2ccccc2)[n+]3C)cc(OC)c1OC	9.2	/	/	84.9*	/	69.0*
COc1cc(/C=N/NC(=O)C(Cc2c[nH]c3ccccc23)NC(=O)OCc2ccccc2)cc([N+](=O)[O-])c1O (stereo not drawn)	-1.5	23.7	-1.0	35.0*	-0.5	10.2
CCOc1ccc(N2C(=O)S/C(=C\c3cccn3C)C2=O)cc1	28.1	-16.4	-4.0	7.3	1.4	/
COC(=O)[C@@]12C[C@@H](CC(=O)NCc3ccc(OC)c(OC)c3)C(=O)N(CCc3ccc(OC)c(OC)c3)C1=CCC(C)(C)C2	/	/	/	30.5*	/	-11.3
COc1ccc(N2CCN(CCCNC(=O)COc3ccc(F)cc3)CC2)cc1	/	/	/	-5.5	/	/
COC(=O)[C@H](Cc1ccccc1)NP(=O)(OC)[C@@H](C)NC(=O)OCc1ccccc1 (stereo partly drawn)	/	/	/	-2.8	/	/
CN(C)c1ccc(NC2=C(Cl)C(=O)c3ccccc3C2=O)cc1	11.0	-7.8	/	56.4*	1.1	14.3
CC(=O)N1CCOc2ccc(S(=O)(=O)Nc3cccc(C)c3)cc21	10.2	21.1	7.2	31.0*	-4.0	6.7
O=C(NCCc1c[nH]c2ccccc12)OCc1cn(Cc2ccccc2Cl)nn1	/	/	/	2.0	/	/
CNC(=O)CCCCCNS(=O)(=O)c1ccc(C)cc1	0.2	-4.8	-2.8	31.0*	-0.2	-8.3
Cc1ccccc1-n1c(O)c(/C=C/C=Nc2ccccc2)c(=O)[nH]c1=O	-477.0	2.1	-3.5	17.0	-7.9	/
CC(O)(CS(=O)(=O)c1ccc(Br)cc1)c1ccccc1 (stereo not drawn)	-0.3	-6.7	1.3	1.1	-3.1	/
O=C(Cn1c(=O)[nH]c2ccccc2c1=O)N1CCN(Cc2ccc3c(c2)OCO3)CC1	14.1	6.8	8.4	10.8	3.5	/
COc1ccc(-c2ccnc3[nH]n(-c4ccccc4)c(=O)c23)cc1	6.2	93.9	0.6	4.7	-0.2	/
CCOC(=O)CCCNC(=O)OC1CCC12CCC(c1ccccc1)CC2 (stereo not drawn)	/	/	/	10.6	/	/
COc1cccc(C=NNC(=O)CSc2nc3ccccc3[nH]2)c1O	/	/	/	19.3	/	/
CN(C)c1ccc(/C=N/NC(=O)c2cc(=O)[nH]c3ccccc23)cc1	-2.1	16.6	-7.2	32.5*	7.6	2.5
C[n+]1cccc2c(Br)ccc([O-])c21	1.8	26.9	5.4	102.7*	13.0*	41.6*
CCOC(=O)[C@]12CCC=C1N(Cc1ccc(Cl)cc1Cl)C(=O)[C@H](CC(=O)NCc1ccc(C)o1)C2	/	/	/	34.5*	/	-11.4
COC(=O)C1=C(C)N(Cc2ccc(C(F)(F)F)cc2)C(=NCc2ccc(OC)cc2)NC1c1ccccc1C(F)(F)F (stereo not drawn)	/	/	/	34.9*	/	-6.1
CN(C)c1ccc(C=c2c3ccccc3n3c2c2c([n+]3C)CCCC2)cc1	-12.6	/	/	34.6*	/	-1.5
SMILES	MazEF act	DUSP3 inh	BJeLR viability	CCHF vOTU inh-1	SARS 3CLpro inh	CCHF vOTU inh-2
CN(CCc1ccccn1)C(=O)c1ccc(Sc2ccccc2Cl)c([N+](=O)[O-])c1	/	/	/	-4.3	/	/
Brc1ccc(CSc2nnc(SCc3ccccc3)s2)cc1	/	/	/	-1.6	/	/
Cc1cc(Cl)c(C)c(S(=O)(=O)Oc2ccccc2NC(=O)CCC(=O)O)c1Cl	-1.4	/	/	33.2*	/	-5.8
COC(=O)[C@H](C(C)C)N(CCCc1cn(Cc2ccc(C)cc2)nn1)S(=O)(=O)c1ccc(F)cc1Br	/	/	/	8.4	/	/
CC(=O)NC(NC(=S)Nc1ccc(C)cc1C)C(Cl)(Cl)Cl (stereo not drawn)	5.0	12.5	20.8	-3.8	1.2	/
COc1cc(NCCCCC(C)N)c2nccc(C)c2c1 (stereo not drawn)	9.0	/	/	57.1*	/	44.6*
O=C1c2cccc(Cl)c2C(=O)c2c1cccc2N1CCCC1	-3.0	/	4.1	70.8*	5.0	-13.7
Cc1nc2c(o1)C(=O)c1ccccc1C2=Nc1ccccc1	11.9	/	/	41.5*	/	53.1*
COc1ccc(C(=O)Nc2ccc(O)c3ccccc23)cc1	1.2	/	-1.1	30.6*	/	-8.6
O=S1(=O)c2ccc(N3CCC[C@@H]3CO)cc2OCCCN1C1CC1	/	/	/	3.1	/	/
COc1ccccc1-c1sc2cc3c(cc2c1-c1ccc(O)cc1)OCO3	9.9	/	/	29.7*	/	-1.6
O=C(CSc1nnc(CNC(=O)c2ccco2)o1)Nc1ccccc1	4.1	20.1	-5.3	-9.1	1.3	/
O=S(=O)(NN=Cc1ccc(O)cc1O)c1cc(Cl)c(Cl)cc1Cl	-2.0	/	/	11.6	/	/
NC(=O)c1sc2nc3c(c(-c4ccco4)c2c1N)CCC3	11.5	20.7	3.0	49.0*	-16.3	13.5
C=CCN1C(=O)[C@@H](CC(=O)N2CCSCC2)[C@]2(C(=O)OCC)CCCCC/C=C/12	/	/	/	-3.7	/	/
COc1ccc(C2c3ccccc3NC3C2C(=O)N(Cc2ccc(OC)cc2OC)[C@H]3Cc2ccccc2)cc1 (stereo partly drawn)	/	/	/	-2.8	/	/
O=C(c1ccc(C(F)(F)F)cc1)N1CCC(=O)N([C@H](COCc2ccc(Cl)cc2)Cc2ccccc2)CC1	/	/	/	32.0*	/	6.8
CC(=O)OCCNc1cc(N2CCN(C)CC2)c2noc3c2c1C(=O)c1ccccc1-3	-890.0	22.0	/	10.3	-0.7	/
CCOc1ccc(C(=O)C(C)OC(=O)C2CCN(c3ccc(C(F)(F)F)cn3)CC2)cc1 (stereo not drawn)	-4.2	/	-1.6	35.1*	/	9.9
CCCCN1CCS(=O)(=O)N(Cc2ccc(Cl)cc2)C(C(=O)OC)C1 (stereo not drawn)	/	/	/	0.3	/	/
COc1cccc(CNC(=O)COC(=O)C2CCN(c3ccc(C(F)(F)F)cn3)CC2)c1	-3.7	/	/	1.5	/	/
CC(C)CN1C=C2C(=O)C(C)(OC(=O)C3CCCC3)C(=O)C=C2C=C1c1ccsc1 (stereo not drawn)	3.1	14.9	3.5	4.1	/	/
O=C1C=C(N2CC2)c2ccccc2C1=O	4.0	/	/	105.0*	/	92.0*
CCN(CC)CC(=O)Nc1sc(C)cc1C(=O)c1ccccc1	5.5	6.1	-4.4	-4.6	-2.8	/
CC(=O)c1cccc(NC(=O)/C(=C/c2ccco2)NC(=O)c2ccco2)c1	-5.9	0.5	-5.4	37.2*	1.6	-1.4
CCOC(=O)C1CCN(C(=O)c2ccc3c(c2)NC(=O)/C(=C/c2ccccc2)S3)CC1	0.0	16.6	3.6	15.8	6.5	/
